According to PubChem BioAssay (NCATS):
Results filed as inconclusive are left out. Activity calls are given as the source filed them. Unless noted, calls come from the whole dose curve; as a rule, active = well fitted curve in the direction sought with a large enough effect; inconclusive = small, poorly fitted or top-dose-only effect, or another doubt; inactive = no such curve, though single readings can be large; an effect the other way counts as inactive or inconclusive.

How the values were obtained:
[1] = biological target: ATP-dependent 6-phosphofructokinase (Trypanosoma brucei brucei) (UniProt O15648); test: qHTS Assay to Find Inhibitors of T. brucei phosphofructokinase: hit validation (AID 492961);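 note: luminescence reports ADP formed as PFK phosphorylates fructose-6-phosphate with ATP; % is set by controls: 0 for no effect and ±100 for the full control effect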
In short: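 PFK 1.25 nM, F6P 0.5 mM, ATP 0.1 mM, MgCl2 5 mM, 0.1 M TEA pH 8.0, Tween20 0.01%, BSA 0.1%; 45 min RT. ADP-Glo two-step detection, luminescence. qHTS titration; curve fitting with curve-class categorization.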

[2] = biological target: Ubiquitin carboxyl-terminal hydrolase 1 (Homo sapiens) (UniProt O94782); test: Inhibitors of USP1/UAF1: Pilot qHTS (AID 504865);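 note: rhodamine fluorescence freed from ubiquitin-rhodamine substrate followed over time; top concentration of the series differs between compounds; % is set by controls: 0 for no effect and ±100 for the full control effect; nearly all actives have a fitted effect of over 35% in size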
In short: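 USP1/UAF1 complex at 1 nM preincubated 15 min at room temperature with compound, then Ub-Rho substrate added at 150 nM final. Fluorescence (480/540 nm) read kinetically in 50 mM HEPES pH 7.8, 0.5 mM EDTA, 1 mM TCEP, 0.1 mg/ml BSA, 0.01% Tween-20.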

[3] = biological target: Luciferin 4-monooxygenase (Photinus pyralis) (UniProt P08659); test: Biochemical firefly luciferase enzyme assay for NPC (AID 624030);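 note: purified P. pyralis luciferase at 10 nM with luciferin and ATP substrate; 0% = DMSO and -100% = full luciferase inhibition by PTC124 control; nearly all actives have a fitted effect of over 70% in size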
In short: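 Counter-screen for direct inhibition of the luciferase enzyme by approved-drug library compounds, run at 10 nM enzyme in 50 mM Tris acetate (final). Luminescence was read within 5 min of enzyme-buffer addition and normalized to PTC124 versus DMSO (0%).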

[4] = S16 Schwann cell viability assay (CellTiter-Glo assay) (AID 624031);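 note: cellular ATP luminescence as a viability measure; plate controls were DMSO-treated cells for no effect and cell-free wells for full effect; nearly all actives have a fitted effect of over 70% in size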
In short: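 Native S16 rat Schwann cells in DMEM/10% FBS without phenol red were incubated overnight, then exposed to compounds for 24 h at 37 °C/5% CO2. Viability was read as ATP luminescence (CellTiter-Glo), normalized to no-cell wells and DMSO (0%).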

[5] = S16 Schwann cell PMP22 intronic element beta-lactamase assay (AID 624044; calls by dose curve; note: potency is the fitted concentration of half-maximal effect; nearly all actives have a fitted effect of over 15% in size)
In short: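 Beta-lactamase reporter under a PMP22 intronic regulatory element in stable S16 rat Schwann cells; 24 h compound exposure. 460 nm blue signal normalized between DMSO (0%) and potassium clavulanate, with 535 nm FRET tracking viability; curves classed by r2 and response.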

Furin (Homo sapiens) = Furin (Homo sapiens) (UniProt P09958); test: Furin counterscreen qHTS for Zika virus inhibitors (AID 1347149);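 note: purified recombinant full-length human furin enzyme at 5 nM; fluorescence gain from furin cutting a BOC-RVRR-AMC peptide substrate over 15 min; top concentration of the series differs between compounds; plate controls were no-inhibitor control for no effect and no-enzyme control for full effect; nearly all actives have a fitted effect of over 70% in size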
In short: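 Counterscreen measures cleavage of 2 microM BOC-RVRR-AMC, below its ~15 microM Km, by 5 nM full-length human furin at pH 7.0 after a 15-min compound preincubation. Inhibition derives from the 15-min fluorescence increase at 37C.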

[6] = system: Zika virus NS2B-NS3 protease (unlinked); test: Optimization of GU AMC qHTS for Zika virus inhibitors: Unlinked NS2B-NS3 protease assay (AID 1347151); note: nearly all actives have a fitted effect of over 80% in size; note: potency is the fitted concentration of half-maximal effect
In short: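 Noncovalent NS2B hydrophilic domain–NS3 protease complex (25 nM final) in 10 mM Tris-HCl pH 8.0, 0.01% Tween 20; AMC substrate, room temperature 15 min (~20% conversion); fluorescence change normalized, 4-parameter Hill fit.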

[7] = Vero cells viability qHTS for Zika virus inhibitors (AID 1347167); note: % is set by controls: 0 for no effect and ±100 for the full control effect
In short: (§1)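 To flag cytotoxic protease inhibitors, viability is measured by ATP-dependent luminescence (CellTiter Glo) after cells attached overnight receive compound for 24 to 48 hours in DMEM with 4% FBS.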

[8] = qHTS profiling for inhibitors of Plasmodium falciparum proliferation (AID 504749); note: nearly all actives have a fitted effect of over 60% in size; note: potency is the fitted concentration of half-maximal effect;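 for activity, negative = inhibition: 0% = DMSO vehicle and full inhibition = artemisinin control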; conditions: P. falciparum in erythrocytes, SYBR Green DNA, 72 h, at 28.7 µM (top of the series)
In short: (§2)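 Quantitative HTS: compounds pinned into medium, infected erythrocytes added (0.3% parasitemia, 2.5% hematocrit), 72 h culture at 37 C under 5% CO2. Saponin/Triton lysis with SYBR Green I, overnight RT, then fluorescence read.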

3D7 = test: as above; conditions: P. falciparum in erythrocytes, SYBR Green DNA, 72 h; series mostly up to 28.7 µM
In short: as §2

AS120 = test: as above; conditions: P. falciparum in erythrocytes, SYBR Green DNA, 72 h; series mostly up to 28.7 µM
In short: as §2

ATS95 = test: as above; conditions: P. falciparum in erythrocytes, SYBR Green DNA, 72 h; series mostly up to 28.7 µM
In short: as §2

C2A = test: as above; conditions: P. falciparum in erythrocytes, SYBR Green DNA, 72 h; series mostly up to 28.7 µM
In short: as §2

CP185 = test: as above; conditions: P. falciparum in erythrocytes, SYBR Green DNA, 72 h; series mostly up to 28.7 µM
In short: as §2

CP191 = test: as above; conditions: P. falciparum in erythrocytes, SYBR Green DNA, 72 h; series mostly up to 28.7 µM
In short: as §2

CP192 = test: as above; conditions: P. falciparum in erythrocytes, SYBR Green DNA, 72 h; series mostly up to 28.7 µM
In short: as §2

CP201 = test: as above; conditions: P. falciparum in erythrocytes, SYBR Green DNA, 72 h; series mostly up to 28.7 µM
In short: as §2

CP211 = test: as above; conditions: P. falciparum in erythrocytes, SYBR Green DNA, 72 h; series mostly up to 28.7 µM
In short: as §2

CP215 = test: as above; conditions: P. falciparum in erythrocytes, SYBR Green DNA, 72 h; series mostly up to 28.7 µM
In short: as §2

CP237 = test: as above; conditions: P. falciparum in erythrocytes, SYBR Green DNA, 72 h; series mostly up to 28.7 µM
In short: as §2

CP238 = test: as above; conditions: P. falciparum in erythrocytes, SYBR Green DNA, 72 h; series mostly up to 28.7 µM
In short: as §2

CP247 = test: as above; conditions: P. falciparum in erythrocytes, SYBR Green DNA, 72 h; series mostly up to 28.7 µM
In short: as §2

CP250 = test: as above; conditions: P. falciparum in erythrocytes, SYBR Green DNA, 72 h; series mostly up to 28.7 µM
In short: as §2

CP252 = test: as above; conditions: P. falciparum in erythrocytes, SYBR Green DNA, 72 h; series mostly up to 28.7 µM
In short: as §2

CP256 = test: as above; conditions: P. falciparum in erythrocytes, SYBR Green DNA, 72 h; series mostly up to 28.7 µM
In short: as §2

CP262 = test: as above; conditions: P. falciparum in erythrocytes, SYBR Green DNA, 72 h; series mostly up to 28.7 µM
In short: as §2

CP266 = test: as above; conditions: P. falciparum in erythrocytes, SYBR Green DNA, 72 h; series mostly up to 28.7 µM
In short: as §2

CP269 = test: as above; conditions: P. falciparum in erythrocytes, SYBR Green DNA, 72 h; series mostly up to 28.7 µM
In short: as §2

CP291 = test: as above; conditions: P. falciparum in erythrocytes, SYBR Green DNA, 72 h; series mostly up to 28.7 µM
In short: as §2

CP305 = test: as above; conditions: P. falciparum in erythrocytes, SYBR Green DNA, 72 h; series mostly up to 28.7 µM
In short: as §2

CP315 = test: as above; conditions: P. falciparum in erythrocytes, SYBR Green DNA, 72 h; series mostly up to 28.7 µM
In short: as §2

CP325 = test: as above; conditions: P. falciparum in erythrocytes, SYBR Green DNA, 72 h; series mostly up to 28.7 µM
In short: as §2

CP329 = test: as above; conditions: P. falciparum in erythrocytes, SYBR Green DNA, 72 h; series mostly up to 28.7 µM
In short: as §2

DFO2036 = test: as above; conditions: P. falciparum in erythrocytes, SYBR Green DNA, 72 h; series mostly up to 28.7 µM
In short: as §2

DIV30 = test: as above; conditions: P. falciparum in erythrocytes, SYBR Green DNA, 72 h; series mostly up to 28.7 µM
In short: as §2

Dd2 = test: as above; conditions: P. falciparum in erythrocytes, SYBR Green DNA, 72 h; series mostly up to 28.7 µM
In short: as §2

ECU = test: as above; conditions: P. falciparum in erythrocytes, SYBR Green DNA, 72 h; series mostly up to 28.7 µM
In short: as §2

FAB9 = test: as above; conditions: P. falciparum in erythrocytes, SYBR Green DNA, 72 h; series mostly up to 28.7 µM
In short: as §2

HB3 = test: as above; conditions: P. falciparum in erythrocytes, SYBR Green DNA, 72 h; series mostly up to 28.7 µM
In short: as §2

JCK = test: as above; conditions: P. falciparum in erythrocytes, SYBR Green DNA, 72 h; series mostly up to 28.7 µM
In short: as §2

PC15 = test: as above; conditions: P. falciparum in erythrocytes, SYBR Green DNA, 72 h; series mostly up to 28.7 µM
In short: as §2

PC26 = test: as above; conditions: P. falciparum in erythrocytes, SYBR Green DNA, 72 h; series mostly up to 28.7 µM
In short: as §2

PC49 = test: as above; conditions: P. falciparum in erythrocytes, SYBR Green DNA, 72 h; series mostly up to 28.7 µM
In short: as §2

SC27B = test: as above; conditions: P. falciparum in erythrocytes, SYBR Green DNA, 72 h; series mostly up to 28.7 µM
In short: as §2

TAB113 = test: as above; conditions: P. falciparum in erythrocytes, SYBR Green DNA, 72 h; series mostly up to 28.7 µM
In short: as §2

TAB165 = test: as above; conditions: P. falciparum in erythrocytes, SYBR Green DNA, 72 h; series mostly up to 28.7 µM
In short: as §2

[9] = system: Zika virus NS2B-NS3 protease (linked); test: 384 well plate NINDS AMC confirmatory qHTS for Zika virus inhibitors (AID 1347163); note: potency is the fitted concentration of half-maximal effect; nearly all actives have a fitted effect of over 50% in size
In short: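 Fluorescence at 355/460 nm was read after 25 minutes of cleavage of 30 microM Ac-VKTGKR-AMC at room temperature, in the dark. Before substrate addition, compounds (up to 1 mM final) sat ~15 minutes with 5, 30 or 60 nM linked protease. Signals were normalized to no-enzyme and no-inhibitor wells.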

[10] = system: Zika virus NS2B-NS3 protease (linked construct); test: 384 well plate NINDS Rhodamine confirmatory qHTS for Zika virus inhibitors (AID 1347164);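 note: fluorescence from protease cleavage of Ac-LKRR-rhodamine 110 substrate; top concentration of the series differs between compounds; plate controls were no-inhibitor control for no effect and no-enzyme control for full effect; nearly all actives have a fitted effect of over 65% in size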
In short: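 Linked NS2B-NS3 protease (final 5, 30 or 60 nM) preincubated ~15 minutes with compounds, then 10 microM Ac-LKRR-Rhodamine 110 added. Fluorescence (485/538 nm) read after 25 minutes at room temperature, normalized to no-enzyme and no-inhibitor controls.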

[11] = HepG2 cells viability qHTS for Zika virus inhibitors (AID 1347168); note: % is set by controls: 0 for no effect and ±100 for the full control effect
In short: as §1

[12] = Tertiary RLuc qRT-PCR qHTS assay for Zika virus inhibitors (AID 1347169); note: top concentration of the series differs between compounds; % is set by controls: 0 for no effect and ±100 for the full control effect; nearly all actives have a fitted effect of over 55% in size
In short: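 Vero cells (1,000/well) infected with recombinant ZIKV-RLuc (Cambodian) at MOI 1-2 after compound addition, 48-72 hrs at 37 degrees C. Live-cell Renilla luciferase substrate added; luminescence read after 1-1.5 hrs.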

Furin (Homo sapiens), sequence (P09958 whole entry, looked up): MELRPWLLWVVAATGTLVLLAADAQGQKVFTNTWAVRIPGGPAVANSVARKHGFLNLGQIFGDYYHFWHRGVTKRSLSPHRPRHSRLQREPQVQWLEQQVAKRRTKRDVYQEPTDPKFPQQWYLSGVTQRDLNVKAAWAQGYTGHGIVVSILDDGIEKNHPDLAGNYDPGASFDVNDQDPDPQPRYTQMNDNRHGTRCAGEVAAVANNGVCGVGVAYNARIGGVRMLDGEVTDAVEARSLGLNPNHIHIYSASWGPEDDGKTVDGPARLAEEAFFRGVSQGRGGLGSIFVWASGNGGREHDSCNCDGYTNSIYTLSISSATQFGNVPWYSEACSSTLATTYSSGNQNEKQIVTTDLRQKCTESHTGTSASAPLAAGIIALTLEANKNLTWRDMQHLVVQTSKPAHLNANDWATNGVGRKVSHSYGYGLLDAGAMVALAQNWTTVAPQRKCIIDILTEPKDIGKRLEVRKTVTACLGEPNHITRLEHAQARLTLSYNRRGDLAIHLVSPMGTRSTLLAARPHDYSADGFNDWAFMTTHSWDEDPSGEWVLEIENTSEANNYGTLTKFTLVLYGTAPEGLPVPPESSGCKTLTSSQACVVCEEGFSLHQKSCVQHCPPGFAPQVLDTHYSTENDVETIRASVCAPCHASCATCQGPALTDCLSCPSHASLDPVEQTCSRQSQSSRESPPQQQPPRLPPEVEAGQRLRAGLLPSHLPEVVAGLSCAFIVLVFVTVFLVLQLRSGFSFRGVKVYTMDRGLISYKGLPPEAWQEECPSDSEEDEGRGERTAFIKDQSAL
Luciferin 4-monooxygenase (Photinus pyralis), sequence (P08659 whole entry, looked up): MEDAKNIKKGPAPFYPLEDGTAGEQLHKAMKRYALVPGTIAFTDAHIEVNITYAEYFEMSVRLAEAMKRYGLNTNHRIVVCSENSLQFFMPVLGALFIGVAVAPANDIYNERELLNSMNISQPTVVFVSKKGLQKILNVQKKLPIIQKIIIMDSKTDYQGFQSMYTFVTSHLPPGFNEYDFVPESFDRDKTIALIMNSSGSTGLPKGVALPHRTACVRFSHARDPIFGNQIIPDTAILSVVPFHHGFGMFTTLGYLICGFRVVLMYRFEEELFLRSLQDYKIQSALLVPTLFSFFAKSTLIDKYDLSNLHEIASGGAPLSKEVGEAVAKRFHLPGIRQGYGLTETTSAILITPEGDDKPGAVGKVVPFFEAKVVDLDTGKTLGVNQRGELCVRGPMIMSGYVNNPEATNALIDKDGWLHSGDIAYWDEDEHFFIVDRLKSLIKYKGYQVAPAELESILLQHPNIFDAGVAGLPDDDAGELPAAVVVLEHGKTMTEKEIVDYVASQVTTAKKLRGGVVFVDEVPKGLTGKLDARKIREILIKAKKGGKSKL
Ubiquitin carboxyl-terminal hydrolase 1 (Homo sapiens), sequence (O94782 whole entry, looked up): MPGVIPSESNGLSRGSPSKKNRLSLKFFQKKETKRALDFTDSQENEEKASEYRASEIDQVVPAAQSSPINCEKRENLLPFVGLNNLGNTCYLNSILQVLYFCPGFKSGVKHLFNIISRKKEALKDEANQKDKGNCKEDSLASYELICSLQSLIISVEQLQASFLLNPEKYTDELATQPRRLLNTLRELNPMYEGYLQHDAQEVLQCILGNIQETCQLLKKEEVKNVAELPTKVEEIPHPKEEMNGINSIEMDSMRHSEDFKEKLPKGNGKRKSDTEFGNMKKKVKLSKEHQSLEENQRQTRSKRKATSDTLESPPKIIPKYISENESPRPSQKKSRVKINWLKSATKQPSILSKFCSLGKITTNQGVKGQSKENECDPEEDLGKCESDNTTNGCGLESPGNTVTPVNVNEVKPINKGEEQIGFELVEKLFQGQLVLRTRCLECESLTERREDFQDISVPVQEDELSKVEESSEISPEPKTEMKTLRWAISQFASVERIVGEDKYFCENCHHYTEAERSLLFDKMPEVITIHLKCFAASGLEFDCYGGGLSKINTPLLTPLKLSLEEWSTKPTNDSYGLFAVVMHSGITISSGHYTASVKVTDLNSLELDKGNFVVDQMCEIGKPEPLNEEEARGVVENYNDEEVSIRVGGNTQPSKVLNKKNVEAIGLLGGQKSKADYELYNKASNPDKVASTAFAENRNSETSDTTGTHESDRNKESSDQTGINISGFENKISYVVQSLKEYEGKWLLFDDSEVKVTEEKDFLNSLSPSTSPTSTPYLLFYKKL
ATP-dependent 6-phosphofructokinase (Trypanosoma brucei brucei), sequence (O15648 whole entry, looked up): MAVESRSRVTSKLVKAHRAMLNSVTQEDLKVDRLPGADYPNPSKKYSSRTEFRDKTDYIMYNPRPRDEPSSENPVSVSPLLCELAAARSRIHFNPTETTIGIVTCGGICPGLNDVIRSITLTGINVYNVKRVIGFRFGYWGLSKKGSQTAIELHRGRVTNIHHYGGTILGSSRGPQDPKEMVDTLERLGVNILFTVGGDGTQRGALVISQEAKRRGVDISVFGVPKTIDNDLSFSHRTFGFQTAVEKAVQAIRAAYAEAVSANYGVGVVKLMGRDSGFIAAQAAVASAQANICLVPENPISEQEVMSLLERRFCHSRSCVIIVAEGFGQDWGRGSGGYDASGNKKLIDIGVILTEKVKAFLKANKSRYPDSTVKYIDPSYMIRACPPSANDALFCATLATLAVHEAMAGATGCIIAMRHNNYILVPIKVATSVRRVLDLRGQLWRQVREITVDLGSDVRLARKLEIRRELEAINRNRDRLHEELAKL

O=C1c2cccc3c2[C@@H](CCC3)CN1[C@@H]1CN2CCC1CC2
active: Potency [5] 11.2 µM | Potency (CP237) 10 µM | Potency (Dd2) 12.6 µM
inactive: outcome [1] | Potency [2] | Potency [3] | outcome [4] | Potency (Furin (Homo sapiens)) | Potency [6] | Potency [7] | activity, negative = inhibition ([8]; parasite line A) -7.65% | activity, negative = inhibition ([8]; parasite line B) 6.33% | Potency (3D7) | Potency (AS120) | Potency (ATS95) | Potency (C2A) | Potency (CP185) | Potency (CP191) | Potency (CP192) | Potency (CP201) | Potency (CP211) | Potency (CP215) | Potency (CP238) | Potency (CP247) | Potency (CP250) | Potency (CP252) | Potency (CP256) | Potency (CP262) | Potency (CP266) | Potency (CP269) | Potency (CP291) | Potency (CP305) | Potency (CP315) | Potency (CP325) | Potency (CP329) | Potency (DFO2036) | Potency (DIV30) | Potency (ECU) | Potency (FAB9) | Potency (HB3) | Potency (JCK) | Potency (PC15) | Potency (PC26) | Potency (PC49) | Potency (SC27B) | Potency (TAB113) | Potency (TAB165)

CN1CCN(C(=O)CCN2C(=O)/C(=C\c3ccccc3F)SC2=S)CC1
active: Potency [6] 49.4 µM | Potency [9] 251 µM
inactive: Potency (Furin (Homo sapiens)) | Potency [10] | Potency [7] | Potency [11] | Potency [12]
